High-throughput results: PubChem BioAssay, Johns Hopkins Ion Channel Center
The list is not random: actives were taken first. Their share in the collection is about 1.6%.
KCNQ2 enhance = potentiators of rat KCNQ2 potassium channel. AID 2239, 2010. B-score at 10 µM. CHO-K1 KCNQ2, FluxOR thallium flux fluorescence; active compounds read high. hit rate 0.54% among 310,000. Potassium voltage-gated channel subfamily KQT member 2 (Rattus norvegicus), O88943;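 active = fluorescence ratio B-score at least 3 SD of library B-scores, with initial fluorescence B-score within 3 of them, cut at about 5.3 in these data; same plate scores as AID 2156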;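 also: B-score of peak minus minimum over baseline fluorescence ratio after K+ and Tl+ stimulus; positive B-score means potentiation of KCNQ2 with more thallium influx and brighter signal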
KCNQ2 inh = rat KCNQ2 potassium channel inhibitors, primary screen, cell-based, CHO-K1, FluxOR thallium flux, B-score | Potassium voltage-gated channel subfamily KQT member 2 (Rattus norvegicus), O88943 | 20 min; active compounds read low | B-score at 10 µM | hit rate 1.1% among 310,000 | AID 2156, 2009;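 active = fluorescence ratio B-score at most minus 3 library SDs, with starting brightness B-score within 2 library SDs, cut at about -5.5 in these data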
Hits are given with their value; . = inactive; / = no result shown.

SMILES	KCNQ2 enhance	KCNQ2 inh
O=C(Nc1cccc(Cl)c1)N(CCN1CCOCC1)Cc1cccc(Cl)c1	.	-7.3
Cc1cc(C)c2c(N)c(C(=O)N3CCc4ccccc4C3)sc2n1	.	-7.7
COC(=O)c1ccsc1-n1cc(C#N)c(=O)n(C)c1=O	.	.
CCCn1c(/N=C/c2ccccc2O)nc2ccccc21	.	.
Cc1noc(C)c1COc1cccc(C(=O)OCC(=O)NCCN2C(=O)CSC2=O)c1	8.35	.
COc1cccc(NC(=O)c2cc(-c3ccc(OC)cc3OC)nc3ccccc23)c1	.	-6.4
CCOc1ccc(C2=CSC3=NCCN23)cc1Cl	/	.
Cc1ccc(O)c(CNc2nc3ccccc3n2C(C)C)c1	/	.
COCCCN(Cc1cccs1)S(=O)(=O)c1csc(C(N)=O)c1	/	.
Cn1c(=O)c2c(O)c(C=Nc3ccc(F)cc3)c(=O)n(C)c2n(C)c1=O	.	.
CCC(C)c1ccccc1NC(=O)Cc1coc2cc3c(cc12)CCC3 (stereo not drawn)	7.7	.
COc1ccccc1CN(C)C(=O)c1cnc(C)cn1	.	.
COc1cccc(/C=N/NC(=O)c2nc(-c3ccccc3)cc(-c3ccccc3)n2)c1	.	-6.93
O=C1CSC(c2ccccc2F)N1CCN1CCCCC1 (stereo not drawn)	.	.
CCOC(=O)c1c(C)n(CCNC(C)=O)c2ccc(OC)cc12	/	.
CCN(CC)S(=O)(=O)c1cc(OC)ccc1N=Nc1ccc(O)c2ncccc12	.	.
COc1ccc(NC(=O)CN(C)C(=O)c2ccccc2CCc2ccccc2)cc1	/	.
Nn1c(SC/C=C/c2ccccc2)nnc1-c1ccco1	.	.
CCc1ccc(C(C)NC(=O)C2(C)CC2(Br)Br)cc1 (stereo not drawn)	.	.
C[C@@H]1C=C(C(=O)N2CCN(Cc3ccccc3)CC2)O[C@H](OCc2ccc(CO)cc2)C1	/	.
COc1ccc(OC)c(C2C(C(=O)c3ccco3)=C(O)C(=O)N2CC2CCCO2)c1 (stereo not drawn)	/	.
Oc1cc(Br)ccc1C=Nc1ccc(N2CCCCC2)cc1	.	-5.8
Cn1c2c(c3ccccc31)CCN1CCC[C@]21c1ccccc1	/	.
COc1ccc(-c2cc(C(=O)NCC3CCCO3)c3ccccc3n2)cc1 (stereo not drawn)	.	.
CSc1ccc(S(=O)(=O)N2CCC(C(=O)Nc3ccc(C(N)=O)cc3)CC2)cc1	/	.
SMILES	KCNQ2 enhance	KCNQ2 inh
Cc1cnc(CN(C)Cc2c(C(=O)N3CCc4ccccc4C3)nc3ccc(Cl)cn23)[nH]1	/	.
CCNC(=S)N(CCCO)Cc1cc2cc3c(cc2[nH]c1=O)OCCO3	.	.
COc1ccc(/C=N/NC(=O)c2ccoc2C)cc1CN1CCN(c2ccc(F)cc2)CC1	.	.
COc1ccc(C2=Nc3ccc(C)cc3C(c3ccccc3)N2CC(=O)NN)cc1 (stereo not drawn)	.	.
CN(CCOc1ccc(Cl)cc1)C(=O)c1cc(-c2ccco2)nc2ccccc12	.	-13.2
Cn1nc(C(=O)Nc2ccccc2N2CCCC2)c2ccccc2c1=O	.	-5.64
CC(=O)N(CCc1ccccc1)Cc1cc2ccc(C)c(C)c2[nH]c1=O	.	.
C=CCn1c(COc2ccc(Cl)cc2)nnc1SCc1ccc(C#N)cc1	/	.
CC(C)(C)n1nnnc1C(c1cccnc1)N(Cc1ccccc1)Cc1ccco1 (stereo not drawn)	/	.
O=C(c1cc(-c2ccc(Cl)s2)nc2ccccc12)N1CCCC1	.	.
FC(F)(F)c1nnc(-c2ccccc2)nc1Oc1ccc(Cl)cc1Cl	.	-7.72
O=C(/C=C/c1ccc2c(c1)OCO2)NCCSCc1ccc(Cl)cc1Cl	.	-7.77
COc1c(/C=N/Nc2nc(N3CCCCC3)nc(N3CCCCC3)n2)cccc1[N+](=O)[O-]	/	.
COc1cccc(-c2nc(NCCN3CCOCC3)c3ccccc3n2)c1O	/	.
CCN1C(=O)C(CC(=O)Nc2ccc(F)cc2)N(CCc2ccc(OC)cc2)C1=S (stereo not drawn)	.	-6.7
CC(=O)c1ccc(NC(=O)CN2CCCC2)cc1	.	.
Cc1ccccc1CN1CCCOCCS1(=O)=O	/	.
Cn1c(CNc2nc3ccccc3n2C)nc2ccccc21	/	.
Cn1c(CSc2ncccn2)nnc1SCC(=O)N1CCCC1	.	-6.3
O=C(NNC(=O)c1sccc1-n1cccc1)Nc1ccc(F)cc1	.	.
CC1=C(C(=O)OC2CCCC2)C(c2ccc(C)o2)C2=C(CC(c3cccs3)CC2=O)N1 (stereo not drawn)	.	-5.7
c1ccc(C(c2ccccc2)N2CCN(Cc3nnnn3C3CCCC3)CC2)cc1	/	.
